From PubChem BioAssay (NCI)
About 83,000 compounds went through this panel and 20% of them were active in at least one assay; those are over-represented in the sample as a whole.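 Cells were grown in 96-well plates and exposed to the test compound at a single concentration for 48 hours; results are reported as percent growth, with values below 10 considered active.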 The source made the active and inactive calls.

What was measured:
Experiment in all cases: NCI-60 one-dose screen, 48 h (100 = growth as untreated, 0 = no growth, -100 = all killed)
Conditions in all cases: 10 µM unless noted
NCI-H23 lung = test system: NCI-H23 lung
NCI-H226 lung = test system: NCI-H226 lung
NCI-H322M lung = test system: NCI-H322M lung
HOP-62 NSCLC = test system: HOP-62 NSCLC
NCI-H460 lung = test system: NCI-H460 lung
HOP-92 NSCLC = test system: HOP-92 NSCLC
NCI-H522 lung = test system: NCI-H522 lung
A549/ATCC NSCLC = test system: A549/ATCC NSCLC
786-0 renal = test system: 786-0 renal
COLO 205 colon = test system: COLO 205 colon

Measured: growth

COC(=O)CC[C@@H](C)[C@H]1CC[C@H]2C3CC[C@@H]4C[C@@H]5CC[C@]4(C)[C@@]3(O5)[C@H](Br)[C@@H](Br)[C@]12C (stereo not given in full)
inactive: NCI-H23 lung 81.1% | NCI-H226 lung 87.1% | NCI-H322M lung 104% | HOP-62 NSCLC 85.8% | NCI-H460 lung 107% | HOP-92 NSCLC 93.4% | NCI-H522 lung 58% | A549/ATCC NSCLC 68.6% | 786-0 renal 92.5% | COLO 205 colon 101%

Cc1cccc(NC(=O)[C@@H]2c3ccccc3C(=O)N(c3ccc(Cl)cc3)[C@H]2c2ccc(Cl)cc2)n1
inactive: NCI-H23 lung 57.9% | NCI-H226 lung 55.1% | NCI-H322M lung 80.8% | HOP-62 NSCLC 53.1% | NCI-H460 lung 52.5% | HOP-92 NSCLC 42% | NCI-H522 lung 38.7% | A549/ATCC NSCLC 23.6% | 786-0 renal 61.2% | COLO 205 colon 30.7%

Cc1cc([C@@H](C)Nc2ccccc2C(=O)O)c2nc(N3CCOCC3)cc(=O)n2c1
inactive: NCI-H23 lung 54.8% | NCI-H226 lung 55.4% | NCI-H322M lung 39.9% | HOP-62 NSCLC 37.5% | NCI-H460 lung 22.6% | HOP-92 NSCLC 13.7% | NCI-H522 lung 42.3% | A549/ATCC NSCLC 32% | 786-0 renal 18.6%
active: COLO 205 colon -5.47%

Cn1cc(-c2[nH]c3cc(NC(=O)[C@H](N)C4CCCCC4)cc4c3c2C=NNC4=O)cn1
inactive: NCI-H226 lung 26.1% | NCI-H322M lung 16.1% | NCI-H460 lung 11.6% | A549/ATCC NSCLC 14%
active: NCI-H23 lung -12.7% | HOP-62 NSCLC -11.3% | HOP-92 NSCLC -25.2% | NCI-H522 lung -66% | 786-0 renal -18.9% | COLO 205 colon -78.4%

Cc1cc(Oc2ccccc2)ccc1Nc1ncnc2ccc(-c3cnc(Cl)c(NS(C)(=O)=O)c3)cc12
active: NCI-H322M lung 0.949% | HOP-92 NSCLC -14%
inactive: NCI-H23 lung 28.5% | NCI-H226 lung 36.9% | HOP-62 NSCLC 28.2% | NCI-H460 lung 18% | NCI-H522 lung 32.1% | A549/ATCC NSCLC 11% | 786-0 renal 16.8% | COLO 205 colon 12.1%

Cc1nn(-c2nc3ccccc3[nH]2)c2c1C(c1ccc(OCc3ccc(F)cc3)cc1)CC(=O)N2 (stereo not given)
inactive: NCI-H23 lung 46.9% | NCI-H226 lung 74.5% | NCI-H322M lung 70.4% | HOP-62 NSCLC 69.5% | NCI-H460 lung 48% | HOP-92 NSCLC 72% | NCI-H522 lung 30.5% | A549/ATCC NSCLC 41.8% | 786-0 renal 63.4% | COLO 205 colon 103%

Cc1cc2c(-c3nc4ccccn4c3NC34CC5CC(CC(C5)C3)C4)c(O)c(O)cc2c(O)c1-c1c(C)cc2c(-c3nc4ccccn4c3NC34CC5CC(CC(C5)C3)C4)c(O)c(O)cc2c1O
active: NCI-H23 lung -1.87% | HOP-62 NSCLC 1.34% | NCI-H460 lung 5.53% | HOP-92 NSCLC -9.41% | NCI-H522 lung -5.03% | A549/ATCC NSCLC 2.96% | 786-0 renal -12% | COLO 205 colon 6.77%
inactive: NCI-H226 lung 12.7% | NCI-H322M lung 30.2%

Cc1cc(Nc2cc(N3CCN(C)CC3)nc(/C=C/c3ccccc3)n2)n[nH]1
inactive: NCI-H23 lung 22.3% | NCI-H226 lung 17.7% | NCI-H322M lung 29.5%
active: HOP-62 NSCLC -19.7% | NCI-H460 lung 5.31% | HOP-92 NSCLC -60.5% | NCI-H522 lung -12.4% | A549/ATCC NSCLC -25% | 786-0 renal -94.3% | COLO 205 colon -63.2%

CC1(COc2ccc3c(c2)ncn3-c2ccc3cccc(N4CCC(N)CC4)c3n2)COC1
inactive: NCI-H23 lung 20.6% | NCI-H226 lung 19.9% | NCI-H322M lung 41.1% | HOP-92 NSCLC 63.3%
active: HOP-62 NSCLC 2.15% | NCI-H460 lung -33% | NCI-H522 lung -36.9% | A549/ATCC NSCLC -35.2% | 786-0 renal -33.2% | COLO 205 colon -66.5%

C[C@@H](Oc1cc(-n2cnc3ccc(CN4CCN(C)CC4)cc32)sc1C(N)=O)c1ccccc1C(F)(F)F
active: HOP-62 NSCLC 4.73% | NCI-H460 lung 8.47% | NCI-H522 lung -13.5% | A549/ATCC NSCLC 0.209% | 786-0 renal 6.39% | COLO 205 colon -17.1%
inactive: NCI-H23 lung 32.9% | NCI-H226 lung 69.3% | NCI-H322M lung 63.8% | HOP-92 NSCLC 21.7%

CC[C@@H]1C(=O)N(C)c2cnc(Nc3ccc(C(=O)NC4CCC(N5CCN(CC6CC6)CC5)CC4)cc3OC)nc2N1C(C)C (stereo not given in full)
active: NCI-H23 lung -1.19% | HOP-62 NSCLC -29.7% | NCI-H460 lung 1.14% | NCI-H522 lung -52.8% | A549/ATCC NSCLC -6.16% | 786-0 renal -80.2% | COLO 205 colon -61.9%
inactive: NCI-H226 lung 49.7% | NCI-H322M lung 23.3% | HOP-92 NSCLC 20.7%

C=CC(=O)N1CCC(Oc2cc3c(Nc4ccc(Cl)c(Cl)c4F)ncnc3cc2OC)CC1
inactive: NCI-H23 lung 23.2% | NCI-H226 lung 34.9% | NCI-H322M lung 12.2% | HOP-62 NSCLC 18.4% | NCI-H460 lung 39.3% | A549/ATCC NSCLC 15.7% | 786-0 renal 23.2% | COLO 205 colon 15%
active: HOP-92 NSCLC -29.7% | NCI-H522 lung -49.3%

C[C@@H](Oc1cc(C(=O)Nc2ccc(C(=O)N3CCN(C)CC3)cc2)nnc1N)c1c(Cl)ccc(F)c1Cl
inactive: NCI-H23 lung 62.6% | NCI-H226 lung 66.9% | NCI-H322M lung 92.9% | HOP-62 NSCLC 64.8% | NCI-H460 lung 79.8% | HOP-92 NSCLC 48.3% | NCI-H522 lung 71.1% | A549/ATCC NSCLC 55.8% | 786-0 renal 67.4% | COLO 205 colon 55.1%

CC(C)n1c(NCCc2ccc(O)c(O)c2)nc2c1c(=O)n(C)c(=O)n2C
inactive: NCI-H23 lung 87.2% | NCI-H226 lung 90.1% | NCI-H322M lung 95.1% | HOP-62 NSCLC 103% | NCI-H460 lung 100% | HOP-92 NSCLC 83.7% | NCI-H522 lung 85.2% | A549/ATCC NSCLC 92.8% | 786-0 renal 90.4% | COLO 205 colon 103%

Nc1nc(N)c2cc(CNc3ccc(C(=O)NC(CC(=O)O)C(=O)O)cc3)ccc2n1 (stereo not given)
inactive: NCI-H23 lung 17.7% | NCI-H226 lung 23.2% | NCI-H322M lung 66.7% | HOP-62 NSCLC 19.7% | NCI-H460 lung 11.5% | HOP-92 NSCLC 48.5% | NCI-H522 lung 34.3% | 786-0 renal 15.8% | COLO 205 colon 51.9%
active: A549/ATCC NSCLC -32.8%

CN1CC[C@@H](c2c(O)cc(O)c3c(=O)cc(-c4ccccc4Cl)oc23)[C@@H]1CO
active: NCI-H23 lung -26.5% | NCI-H226 lung 7.7% | NCI-H322M lung -1.67% | HOP-62 NSCLC -21.2% | NCI-H460 lung 4.14% | HOP-92 NSCLC -2.24% | NCI-H522 lung -13.8% | A549/ATCC NSCLC 4.56% | 786-0 renal 4.31% | COLO 205 colon -64.5%

CO[C@H]1C[C@@H]2CC[C@@H](C)[C@@](O)(O2)C(=O)C(=O)N2CCCC[C@H]2C(=O)O[C@H]([C@H](C)C[C@@H]2CC[C@@H](OP(C)(C)=O)[C@H](OC)C2)CC(=O)[C@H](C)/C=C(\C)[C@@H](O)[C@@H](OC)C(=O)[C@H](C)C[C@H](C)\C=C/C=C/C=C/1C
inactive: NCI-H23 lung 57.5% | NCI-H226 lung 40.9% | NCI-H322M lung 54.5% | HOP-62 NSCLC 28.5% | NCI-H460 lung 40.4% | HOP-92 NSCLC 36.2% | NCI-H522 lung 31.8% | A549/ATCC NSCLC 34.6% | 786-0 renal 53.3% | COLO 205 colon 52.6%

Cc1nn(-c2nc3ccccc3[nH]2)c2c1C(c1ccc(O)cc1)CC(=O)N2 (stereo not given)
inactive: NCI-H23 lung 74.9% | NCI-H226 lung 96.9% | NCI-H322M lung 104% | HOP-62 NSCLC 93.1% | NCI-H460 lung 57.4% | HOP-92 NSCLC 99.3% | NCI-H522 lung 52% | A549/ATCC NSCLC 61.3% | 786-0 renal 115% | COLO 205 colon 103%

CC(C)NC[C@@H](C(=O)N1CCN(c2ncnc3c2[C@H](C)C[C@H]3O)CC1)c1ccc(Cl)cc1
inactive: NCI-H23 lung 58.7% | NCI-H226 lung 56.2% | NCI-H322M lung 55.6% | HOP-62 NSCLC 54% | NCI-H460 lung 29.3% | NCI-H522 lung 53% | A549/ATCC NSCLC 38% | COLO 205 colon 20.2%
active: HOP-92 NSCLC 2.39% | 786-0 renal 4.37%

Nc1cc2c(cc1Br)-c1c(C(=O)O)cccc1C2O (stereo not given)
inactive: NCI-H23 lung 87.2% | NCI-H226 lung 100% | NCI-H322M lung 107% | HOP-62 NSCLC 95.9% | NCI-H460 lung 99.4% | HOP-92 NSCLC 125% | NCI-H522 lung 96.5% | A549/ATCC NSCLC 91.7% | 786-0 renal 98.8% | COLO 205 colon 96.3%

CNC(=O)c1cc(Oc2ccc3nc(NC(=O)Nc4ccc(Cl)c(C(F)(F)F)c4)sc3c2)ccn1
active: HOP-62 NSCLC -31.3% | NCI-H460 lung 3.45% | HOP-92 NSCLC -27.6% | A549/ATCC NSCLC -25.1% | 786-0 renal -64.4%
inactive: NCI-H23 lung 16.5% | NCI-H226 lung 20.6% | NCI-H322M lung 23.7% | NCI-H522 lung 17.1% | COLO 205 colon 23.8%

COc1cc2ncnc(Nc3cccc(Cl)c3F)c2cc1OC(=O)N1CCN(C)C[C@H]1C
inactive: NCI-H23 lung 92% | NCI-H226 lung 75.7% | NCI-H322M lung 10.5% | HOP-62 NSCLC 61.8% | NCI-H460 lung 90.2% | HOP-92 NSCLC 51.9% | NCI-H522 lung 16.2% | A549/ATCC NSCLC 40.8% | 786-0 renal 75.6% | COLO 205 colon 79.5%

C[C@@H](C[C@H](CCO)c1cc(C(F)(F)F)cc(C(F)(F)F)c1)c1ccc2ccccc2c1
inactive: NCI-H23 lung 85.3% | NCI-H226 lung 91.1% | NCI-H322M lung 99.1% | HOP-62 NSCLC 85.6% | NCI-H460 lung 106% | HOP-92 NSCLC 96.5% | NCI-H522 lung 76.7% | A549/ATCC NSCLC 87.7% | 786-0 renal 87.5% | COLO 205 colon 97%
